Where a name gives a salt, the structure may show the parent alone. ± gives the standard deviation of the averaged measurements.
System: E. coli TESEC Alr+ wild-type control
Test: growth (OD600 after 10 h); higher = more growth (less inhibition)
Conditions: compound 0.1 mM; raw OD600 reference: median of DMSO wells 0.49, cell-free background 0.052
Protocol: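 TESEC Mtb Alr E. coli (ΔaraC ΔtolC ΔentC Δalr ΔdadX, arabinose-inducible Mtb Alr) or the Alr+ wild-type control strain, grown in defined M9-fructose medium without D-alanine in 96-well plates with Prestwick library compounds at 0.1 mM and 1% DMSO. Low Alr induction is 0.1 µM arabinose and high induction is 10 mM arabinose.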

| SMILES | growth |
| --- | --- |
| CCN(CC)C(=O)c1ccc(O)c(OC)c1 [Ethamivan] | 0.543 ± 0.12 |
| Cc1cccc(Nc2ccncc2S(=O)(=O)NC(=O)NC(C)C)c1 [Torsemide] | 0.477 ± 0.021 |
| CC(=O)O[C@]1(C(C)=O)CC[C@H]2[C@@H]3C=C(Cl)C4=CC(=O)CC[C@]4(C)[C@H]3CC[C@@]21C [Chlormadinone acetate] | 0.442 ± 0.0057 |
| N=C(NCCCCCCNC(=N)NC(=N)Nc1ccc(Cl)cc1)NC(=N)Nc1ccc(Cl)cc1 [Chlorhexidine] | 0.0486 ± 0.0014 |
| CC(C)NC[C@@H](O)COc1cccc2ccccc12 [(R)-Propranolol hydrochloride] | 0.58 ± 0.019 |
| NCCC[C@H](N)CC(=O)N[C@H]1CNC(=O)[C@H]([C@H]2C[C@H](O)NC(N)=N2)NC(=O)/C(=C/NC(N)=O)NC(=O)[C@H](CO)NC(=O)[C@H](CO)NC1=O [Viomycin sulfate] | 0.193 ± 0.13 |
| Cc1ccc(N(CC2=NCCN2)c2cccc(O)c2)cc1 [Phentolamine hydrochloride] | 0.452 ± 0.0089 |
| Clc1ccc(C(c2ccccc2Cl)C(Cl)Cl)cc1 (stereo not given) [Mitotane] | 0.403 ± 0.0086 |
| CO/N=C(\C(=O)N[C@@H]1C(=O)N2C(C(=O)OC(C)OC(C)=O)=C(COC(N)=O)CS[C@H]12)c1ccco1 (stereo not given in full) [Cefuroxime axetil] | 0.427 ± 0.051 |
| CNc1ncnc2c1ncn2[C@@H]1O[C@H](CO)[C@@H](O)[C@H]1O [N6-methyladenosine] | 0.539 ± 0.094 |
| O=C(CCCN1CCN(c2ccccn2)CC1)c1ccc(F)cc1 [Azaperone] | 0.395 ± 0.0085 |
| CN1CCN(CCCN2c3ccccc3Sc3ccc(S(=O)(=O)N(C)C)cc32)CC1 [Thioproperazine dimesylate] | 0.409 ± 0.041 |
| Cn1c(=O)c2c(ncn2C)n(C)c1=O [Caffeine] | 0.617 ± 0.065 |
| O=P(O)(O)C(O)(Cc1cccnc1)P(=O)(O)O [Risedronic acid monohydrate] | 0.608 ± 0.083 |
| CCCCCN(C)CCC(O)(P(=O)(O)O)P(=O)(O)O [Ibandronate sodium] | 0.462 ± 0.035 |
| CNCC[C@@H](Oc1cccc2ccccc12)c1cccs1 [(R)-Duloxetine hydrochloride] | 0.503 ± 0.049 |
| Cn1c(=O)c2nc[nH]c2n(C)c1=O [Theophylline monohydrate] | 0.461 ± 0.014 |
| O=C(Oc1cccc2cccnc12)c1ccccc1 [Benzoxiquine] | 0.505 ± 0.036 |
| CCCC(=O)Nc1ncnc2c1ncn2[C@@H]1O[C@@H]2COP(=O)(O)O[C@H]2[C@H]1OC(=O)CCC [Bucladesine sodium salt] | 0.565 ± 0.093 |
| O=C(NCCO[N+](=O)[O-])c1cccnc1 [Nicorandil] | 0.481 ± 0.072 |

| SMILES | growth |
| --- | --- |
| CN1C(C(=O)Nc2ccccn2)=C(O)c2sccc2S1(=O)=O [Tenoxicam] | 0.493 ± 0.051 |
| CC1=C(/C=C/C(C)=C/C=C/C(C)=C/C(=O)O)C(C)(C)CCC1 [Retinoic acid] | 0.476 ± 0.045 |
| CCC(NC(C)C)C(O)c1ccc(O)c(O)c1 (stereo not given) [Isoetharine mesylate salt] | 0.64 ± 0.039 |
| CCCc1nc(C)c2c(=O)nc(-c3cc(S(=O)(=O)N4CCN(CC)CC4)ccc3OCC)[nH]n12 [Vardenafil] | 0.55 ± 0.11 |
| CN1CCCCC1CCN1c2ccccc2Sc2ccc([S+](C)[O-])cc21 (stereo not given) [Mesoridazine besylate] | 0.568 ± 0.023 |
| CCC(C)(C)c1ccc(CC(C)CN2C[C@@H](C)O[C@@H](C)C2)cc1 (stereo not given in full) [Amorolfine hydrochloride] | 0.0891 ± 0.0055 |
| O=c1[nH]cc(F)c(=O)[nH]1 [5-fluorouracil] | 0.556 ± 0.066 |
| N=C(N)NC(=N)NCCc1ccccc1 [Phenformin hydrochloride] | 0.469 ± 0.053 |
| O=C1Nc2ccc(Cl)cc2[C@@](C#CC2CC2)(C(F)(F)F)O1 [Efavirenz] | 0.047 ± 0.00044 |
| CCCSc1ccc2[nH]c(NC(=O)OC)nc2c1 [Albendazole] | 0.48 ± 0.013 |
| CN1CCN(c2c(F)cc3c(=O)c(C(=O)O)cn(CCF)c3c2F)CC1 [Fleroxacin] | 0.0565 ± 0.002 |
| CC1=C(CC(=O)O)c2cc(F)ccc2/C1=C\c1ccc([S+](C)[O-])cc1 (stereo not given) [Sulindac] | 0.364 ± 0.036 |
| CN(C)CCOC(=O)C(c1ccccc1)C1(O)CCCC1 (stereo not given) [Cyclopentolate hydrochloride] | 0.54 ± 0.099 |
| C[C@]12CCC(=O)C=C1CC[C@@H]1[C@@H]2C(=O)C[C@@]2(C)[C@H]1CC[C@]2(O)C(=O)CO [Cortisone] | 0.46 ± 0.066 |
| COc1ccc(C(=O)NCc2cccnc2)cc1C(=O)NCc1cccnc1 [Picotamide monohydrate] | 0.453 ± 0.033 |
| CC(C)NNC(=O)c1ccncc1 [Iproniazide phosphate] | 0.496 ± 0.095 |
| CC[C@H]1OC(=O)[C@H](C)[C@@H](O[C@H]2C[C@@](C)(OC)[C@@H](O)[C@H](C)O2)[C@H](C)[C@@H](O[C@@H]2O[C@H](C)C[C@H](N(C)C)[C@H]2O)[C@](C)(O)C[C@@H](C)C(=O)[C@H](C)[C@@H](O)[C@]1(C)O [Erythromycin] | 0.0538 ± 0.0043 |
| OC(CCN1CCCCC1)(c1ccccc1)C1CC2C=CC1C2 (stereo not given) [Biperiden hydrochloride] | 0.509 ± 0.062 |
| CC#C[C@]1(O)CC[C@H]2[C@@H]3CCC4=CC(=O)CCC4=C3[C@@H](c3ccc(N(C)C)cc3)C[C@@]21C [Mifepristone] | 0.337 ± 0.037 |
| CO[C@@]1(NC(=O)C2SC(=C(C(N)=O)C(=O)O)S2)C(=O)N2C(C(=O)O)=C(CSc3nnnn3C)CS[C@@H]21 (stereo not given in full) [Cefotetan] | 0.0443 ± 0.00044 |

— the supplement of paper PMC9262897, “Low-cost anti-mycobacterial drug discovery using engineered E. coli” (Nature Communications, 2022)
